Values joined by “and” are separate entries in the source; they are usually repeats but may differ in a detail not shown here. Identical values can stand only once. Active and inactive are the calls of the source.

The subject of assay [1] is Plasmodium falciparum Sir2 (PF13_0152, Sir2A). The assay can be described thus: pfSir2 binders on small-molecule microarrays, primary screen, biochemical, small-molecule microarray, 635 nm fluorescence (AID 1098).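 Also: score merges spot fluorescence intensity with its signal-to-noise ratio.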 Conditions: small-molecule microarray binding, fluorescence 635 nm; higher = more signal.
Assay [2] can be described thus: small-molecule microarray binders of probe aDKK1, primary screen, biochemical, biotinylated probe, 635/667 nm fluorescence (AID 1099).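 Also: score merges 667nm spot fluorescence with signal to noise across triplicate slides.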 Conditions: higher = more signal.
A short description of assay [3]: small-molecule microarray binders of probe aCHRDL2, primary screen, biochemical, biotinylated probe, 635/667 nm fluorescence (AID 1100). To be noted: higher = more signal.
Assay [4] in a line: splicing luciferase reporter signal modulators, primary screen, spliceosome inhibition project, cell-based, HEK293, splice +/- reporter (AID 1101).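 Also: HEK293 cells carrying a splicing-competent luciferase reporter gene; test concentration not given here.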 Conditions: luminescence, 24 h, higher = more signal, called active from +8 up or from −8 down. On the technique in general: A reporter such as luciferase makes a cellular process visible.
Assay [5] concerns the target Fibroblast growth factor 10 (Homo sapiens) (UniProt O15520). The assay can be described thus: FGF10 binders on small-molecule microarrays, primary screen, biochemical, small-molecule microarray, 635 nm fluorescence (AID 1102). To be noted: FGF10 binding, fluorescence 635 nm, higher = more signal.
Assay [6] relates to glycogen synthase kinase-3 (GSK3A per assay name; protocol says GSK3B). The assay can be described thus: GSK3 binders on small-molecule microarrays, primary screen, biochemical, small-molecule microarray, 635 nm fluorescence, GSK3A (AID 1103). Also: the record names both GSK3A and GSK3B. Conditions: small-molecule microarray binding, fluorescence 635 nm; higher = more signal.
In assay [7] the target is Epidermal growth factor receptor (Homo sapiens) (UniProt P00533). Kind of assay: EGFR binders on small-molecule microarrays, primary screen, biochemical, small-molecule microarray, 635 nm fluorescence (AID 1104).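 Also: score merges 667 nm emission intensity with spot signal to noise over triplicate slides.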 Conditions: EGFR binding, higher = more signal.
Chain of Epidermal growth factor receptor (Homo sapiens) (P00533 whole entry, looked up): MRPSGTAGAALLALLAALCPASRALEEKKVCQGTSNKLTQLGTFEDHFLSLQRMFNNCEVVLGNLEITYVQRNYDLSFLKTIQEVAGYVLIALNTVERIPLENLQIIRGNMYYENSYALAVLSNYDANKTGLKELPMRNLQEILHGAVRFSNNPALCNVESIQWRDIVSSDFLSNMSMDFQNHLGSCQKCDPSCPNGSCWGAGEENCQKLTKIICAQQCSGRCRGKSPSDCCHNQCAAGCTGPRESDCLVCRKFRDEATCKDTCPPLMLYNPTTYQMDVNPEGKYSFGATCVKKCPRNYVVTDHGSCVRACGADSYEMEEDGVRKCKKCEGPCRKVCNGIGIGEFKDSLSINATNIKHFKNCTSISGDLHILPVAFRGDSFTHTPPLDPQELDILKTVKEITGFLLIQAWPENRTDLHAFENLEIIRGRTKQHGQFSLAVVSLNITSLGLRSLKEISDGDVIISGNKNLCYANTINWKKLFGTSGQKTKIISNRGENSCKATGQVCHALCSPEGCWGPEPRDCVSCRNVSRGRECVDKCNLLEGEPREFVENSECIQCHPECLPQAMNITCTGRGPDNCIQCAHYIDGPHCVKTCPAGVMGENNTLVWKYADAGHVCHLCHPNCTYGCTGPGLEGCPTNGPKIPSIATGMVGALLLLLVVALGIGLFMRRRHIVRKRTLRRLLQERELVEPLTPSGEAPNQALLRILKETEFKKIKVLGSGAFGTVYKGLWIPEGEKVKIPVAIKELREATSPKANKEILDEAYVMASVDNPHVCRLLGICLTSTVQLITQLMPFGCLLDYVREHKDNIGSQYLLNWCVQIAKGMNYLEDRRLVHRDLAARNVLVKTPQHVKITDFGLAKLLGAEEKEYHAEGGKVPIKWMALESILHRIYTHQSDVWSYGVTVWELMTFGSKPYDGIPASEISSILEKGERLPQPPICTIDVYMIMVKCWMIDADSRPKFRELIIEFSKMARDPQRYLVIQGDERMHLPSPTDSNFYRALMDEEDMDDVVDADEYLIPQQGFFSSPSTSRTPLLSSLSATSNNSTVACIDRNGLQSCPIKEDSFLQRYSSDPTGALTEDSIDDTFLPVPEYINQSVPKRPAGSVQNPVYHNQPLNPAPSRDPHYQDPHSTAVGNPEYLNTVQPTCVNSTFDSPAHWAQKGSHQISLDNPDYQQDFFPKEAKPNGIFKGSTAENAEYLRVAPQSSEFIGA
In assay [8] the target is Follistatin-related protein 3 (Homo sapiens) (UniProt O95633). Kind of assay: FSTL3 binders on small-molecule microarrays, primary screen, biochemical, small-molecule microarray, 635 nm fluorescence (AID 1105).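 Also: score merges emission near 667 nm and signal to noise per printed spot across three slides.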 To be noted: FSTL3 binding, higher = more signal.
Chain of Follistatin-related protein 3 (Homo sapiens) (O95633 whole entry, looked up): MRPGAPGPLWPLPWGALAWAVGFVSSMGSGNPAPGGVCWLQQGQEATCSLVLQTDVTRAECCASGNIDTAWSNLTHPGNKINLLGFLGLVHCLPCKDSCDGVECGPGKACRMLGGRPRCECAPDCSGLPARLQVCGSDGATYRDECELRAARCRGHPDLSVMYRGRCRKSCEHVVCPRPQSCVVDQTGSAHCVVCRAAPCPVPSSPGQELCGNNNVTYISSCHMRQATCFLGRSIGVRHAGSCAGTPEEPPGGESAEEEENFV
Assay [9] addresses Dickkopf-related protein 1 (Homo sapiens) (UniProt O94907). The assay can be described thus: DKK1 binders on small-molecule microarrays, primary screen, biochemical, small-molecule microarray, 635 nm fluorescence scan (AID 1106).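 Also: score merges emission near 667 nm with signal to noise over three replicate slides.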 To be noted: DKK1 binding, higher = more signal.
The test system of assay [10] is Inhibin beta A chain (activin A). The assay can be described thus: INHBA (activin A) binders on microarrays, primary screen, biochemical, small-molecule microarray, 635 nm fluorescence scan (AID 1107).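 Also: mouse activin A protein probed at 4.33 µg/mL on printed slides; score merges bound-protein fluorescence near 667 nm with spot signal-to-noise.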 To be noted: small-molecule microarray binding, higher = more signal.
The test system of assay [11] is Human papillomavirus type 1a protein E7 (residues 44-93). The assay can be described thus: HPV1a E7 fragment binders on microarrays, primary screen, biochemical, small-molecule microarray, residues 44-93, 635 nm fluorescence (AID 1108).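 Also: E7 fragment applied at 1 µg/mL in TBST for 1 h at 4 C; score combines spot fluorescence with its signal to noise ratio.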 To be noted: small-molecule microarray binding, fluorescence 635 nm; higher = more signal.
The nature of assay [12]: modulators of HCV replicon luciferase signal, primary screen, HCV replication inhibitor project, Huh7 cells, luciferase reporter (AID 1109).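 Also: huh7 hepatoma cells harbouring a luciferase neomycin HCV replicon reporter; luciferase luminescence as measure of HCV replicon replication; test concentration not given here.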 Conditions: 48 h, higher = more signal.
The target of assay [13] is Left-right determination factor 2 (Homo sapiens) (UniProt O00292). Kind of assay: LEFTY2 binders on small-molecule microarrays, primary screen, biochemical, small-molecule microarray, 635 nm fluorescence scan (AID 1110). To be noted: LEFTY2 binding, higher = more signal.
Chain of Left-right determination factor 2 (Homo sapiens) (O00292 whole entry, looked up): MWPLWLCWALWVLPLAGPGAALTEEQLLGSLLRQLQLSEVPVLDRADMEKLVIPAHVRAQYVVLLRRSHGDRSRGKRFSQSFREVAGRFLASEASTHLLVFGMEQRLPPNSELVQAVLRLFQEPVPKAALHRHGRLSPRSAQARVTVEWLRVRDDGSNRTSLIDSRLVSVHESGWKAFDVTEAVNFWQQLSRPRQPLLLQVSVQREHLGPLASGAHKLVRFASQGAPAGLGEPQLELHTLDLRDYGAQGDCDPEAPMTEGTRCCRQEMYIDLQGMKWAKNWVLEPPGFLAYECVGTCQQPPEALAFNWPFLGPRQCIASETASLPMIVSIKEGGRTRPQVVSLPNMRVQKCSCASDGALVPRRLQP
Assay [14] addresses Calmodulin-1 (Homo sapiens) (UniProt P0DP23). Kind of assay: CALM1 binders on microarrays, EGTA buffer, profiling panel, biochemical, small-molecule microarray, Cy5-labelled CALM1 (AID 1111).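 Also: labelled calmodulin applied in Tris saline Tween buffer holding calcium plus EGTA and DTT.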 Conditions: Cy5-CALM1 binding fluorescence, higher = more signal.
For assay [15] the target is unchanged. Kind of assay: calcium-bound CALM1 binders on microarrays, profiling panel, artefact control for SMM control-protein annotation, biochemical, small-molecule microarray, Cy5-labelled CALM1, plus calcium (AID 1112).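 Also: score merges spot fluorescence with signal to noise from triplicate slides.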 Conditions: Cy5-CALM1 binding fluorescence, higher = more signal.
A short description of assay [16]: small-molecule microarray binders of probe aWnt5a, primary screen, biochemical, biotinylated probe, 635/667 nm fluorescence (AID 1113).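 Also: score merges 667 nm fluorescence intensity with signal-to-noise per printed feature.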 Conditions: higher = more signal.
A short description of assay [17]: small-molecule microarray binders of probe aShh, primary screen, biochemical, biotinylated probe, 635/667 nm fluorescence (AID 1114).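 Also: probe is biotin-labelled aShh protein from a stem cell growth factor screen; measures binding of labelled protein to compounds printed on the slide; score merges feature fluorescence at 667 nm with signal-to-noise.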 Conditions: higher = more signal.
Assay [18] is described as follows: small-molecule microarray binders of probe aNog, primary screen, biochemical, biotinylated probe, 635/667 nm fluorescence (AID 1115).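 Also: probe is biotinylated aNog protein used at 0.15 µg/mL for 1 h at 4 C; z-score combines 667 nm fluorescence of each spot with its signal to noise.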 To be noted: higher = more signal.
Assay [19] addresses Torsin-1A-interacting protein 1 (Homo sapiens) (UniProt Q5JTV8). Kind of assay: LAP1 binders from COS7 cell lysate, primary screen, small-molecule microarray, 635/667 nm fluorescence (AID 1116). Conditions: COS7-hLAP1 lysate binding, 635 nm fluorescence, higher = more signal.
In assay [20] the target is Alpha-bungarotoxin (Bungarus multicinctus) (UniProt P60615). Kind of assay: alpha-bungarotoxin binders on microarray, profiling panel, artefact control for SMM control protein annotation, biochemical, small-molecule microarray, Alexa647 label, 635/667 nm fluorescence (AID 1117). To be noted: alpha-BTX-A647 binding fluorescence, higher = more signal.
Chain of Alpha-bungarotoxin (Bungarus multicinctus) (P60615 whole entry, looked up): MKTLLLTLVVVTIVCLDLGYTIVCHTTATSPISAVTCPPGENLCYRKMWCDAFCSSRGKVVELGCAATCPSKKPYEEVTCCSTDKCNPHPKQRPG

Chain of Torsin-1A-interacting protein 1 (Homo sapiens) (Q5JTV8 whole entry, looked up): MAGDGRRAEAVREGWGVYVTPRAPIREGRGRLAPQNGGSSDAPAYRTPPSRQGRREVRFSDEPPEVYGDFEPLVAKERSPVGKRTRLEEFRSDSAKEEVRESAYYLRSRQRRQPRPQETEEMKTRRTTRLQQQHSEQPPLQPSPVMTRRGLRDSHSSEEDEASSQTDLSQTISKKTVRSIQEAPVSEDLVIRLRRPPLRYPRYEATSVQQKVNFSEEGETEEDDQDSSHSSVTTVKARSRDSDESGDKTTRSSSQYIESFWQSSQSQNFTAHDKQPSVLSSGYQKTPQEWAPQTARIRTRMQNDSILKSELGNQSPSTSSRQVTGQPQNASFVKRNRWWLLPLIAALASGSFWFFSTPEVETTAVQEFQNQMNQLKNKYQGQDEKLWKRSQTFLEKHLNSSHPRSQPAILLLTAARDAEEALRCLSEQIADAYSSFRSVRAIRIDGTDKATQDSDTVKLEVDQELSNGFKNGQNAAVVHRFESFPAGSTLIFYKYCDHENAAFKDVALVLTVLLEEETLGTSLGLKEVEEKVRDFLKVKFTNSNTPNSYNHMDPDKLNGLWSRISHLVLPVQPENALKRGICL
Chain of Dickkopf-related protein 1 (Homo sapiens) (O94907 whole entry, looked up): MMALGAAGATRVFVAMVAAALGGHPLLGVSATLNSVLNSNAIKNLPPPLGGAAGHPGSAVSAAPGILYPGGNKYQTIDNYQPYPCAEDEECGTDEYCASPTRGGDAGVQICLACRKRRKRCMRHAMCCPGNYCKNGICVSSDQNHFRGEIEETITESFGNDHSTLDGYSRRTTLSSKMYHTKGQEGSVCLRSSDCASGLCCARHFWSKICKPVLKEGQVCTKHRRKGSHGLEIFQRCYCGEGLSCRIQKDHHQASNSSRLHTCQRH
Chain of Fibroblast growth factor 10 (Homo sapiens) (O15520 whole entry, looked up): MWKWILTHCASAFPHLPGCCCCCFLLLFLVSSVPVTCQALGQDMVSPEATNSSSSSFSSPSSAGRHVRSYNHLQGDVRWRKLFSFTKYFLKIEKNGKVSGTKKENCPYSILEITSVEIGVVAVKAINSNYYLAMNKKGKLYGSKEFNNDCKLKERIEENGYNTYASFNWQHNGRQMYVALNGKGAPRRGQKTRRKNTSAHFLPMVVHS

For `C=CCN(C(=O)C(c1cccs1)N(C(=O)/C=C\C(=O)O)c1ccc(CCO)cc1)C(C)(C)C` (stereo not given), the composite z-score in assay [1] is -0.202 and 0.938; in assay [2] it was -0.123 and 0.0381; in assay [3] it was 0.274 and 1.05; in assay [5], -0.99 and -2.19; in [6] it was -0.265 and -0.746; in assay [7], -1.41 and -1.91. The composite z-score in assay [8] was -1.76 and -2.36; in [9], -2.48 and -2.7; in assay [10], -1.03 and -2.06; in [11], -1.51 and -0.35; in assay [13] it was -3.2 and -3.93; in [14], 0.295 and 0.0738. The composite z-score in [15] was 1.1 and 0.871; in assay [16] it was -0.148 and -0.27; in assay [17] it was -0.0035 and 0.568; in assay [18], 1.1 and -0.0102; in [19], 3.3 and 2.33; in assay [20], -0.263 and -1.06. For the same molecule, the z-score in assay [4] is -0.14 (inactive) and 0.253 (inactive); in [12], -0.18 and 0.135.

As for `CCOC(=O)C[C@H]1[C@H](OC(=O)c2ccccc2-c2ccccc2)[C@@H](NC(=O)Cc2ccc(OC)cc2)c2cc(OCCCO)ccc2N1C(=O)c1ccc2ccccc2n1`, the composite z-score is 0.108 and 0.154 in assay [1]; -0.114 and 0.575 in assay [2]; 0.0078 and 0.468 in assay [3]; 0.43 and 0.682 in assay [5]; 0.0554 and 0.185 in assay [6]; 0.219 and -0.108 in assay [7]. The composite z-score in [8] was 0.0539 and 0.0407; in assay [9], 0.404 and 0.209; in assay [10] it was 0.773 and 0.105; in assay [11], 0.005 and 0.188; in assay [13] it was 0.417 and 0.0866; in assay [14], 0.174 and 1.45. In addition, the composite z-score in assay [15] was 0.141 and 0.318; in [16] it was 0.0031 and 0.0512; in assay [17], -0.0681 and -0.0146; in assay [18], 0.0926 and -0.111; in [19] it was 0.032 and 0.747; in [20], 0.572 and 0.924. The z-score was -0.472 (inactive) and -0.891 (inactive) in [4]; -1.38 and -0.367 in [12].

For `CCCCCN1CC=CC23O[C@@H]4C=CCCOC(=O)C4[C@H]2C(=O)N(C(C)CO)[C@@H]3C1=O` (stereo not given in full), the composite z-score was 1.83 and 0.878 in assay [1]; -1.21 and 0.263 in [2]; -0.532 and 0.779 in assay [3]; 0.0253 and -0.6 in assay [5]; 0.375 and -0.449 in [6]; -0.655 and -0.706 in [7]. Moreover, the composite z-score in [8] is 0.164 and -0.32; in [9], -0.057 and -0.695; in assay [10], -0.131 and 0.537; in [11] it was 0.439 and 1.12; in assay [13], -0.151 and -0.907; in [14], -0.858 and 0.167. The composite z-score is -0.707 and -0.806 in assay [15]; -0.357 and -0.28 in assay [16]; -0.223 and -0.0035 in [17]; -0.789 and -0.301 in assay [18]; -0.759 and 2.57 in [19]; -0.342 and 0.335 in [20]. Also, the z-score in [4] is 0.691 (inactive) and 0.361 (inactive); in assay [12], -1.79 and 1.05.

As for `CC(C)N1CC=CC23O[C@@H]4C=CCCOC(=O)C4[C@H]2C(=O)N(C(C)CO)[C@@H]3C1=O` (stereo not given in full), the composite z-score was 0.966 and -0.2 in [1]; 0.802 and -0.0438 in [2]; 1 and 0.404 in [3]; -0.858 and -0.457 in [5]; -0.132 and -0.547 in assay [6]; -1.71 and -0.693 in [7]. For the same molecule, the composite z-score in assay [8] is -1.66 and -0.676; in [9], -2.56 and -0.647; in assay [10] it was 0.644 and 1.35; in assay [11], 0.163 and -0.9; in assay [13], -1.4 and -1.42; in assay [14], -0.302 and -0.271. Besides, the composite z-score is 0.269 and 0.224 in assay [15]; -0.26 and -0.152 in assay [16]; -0.138 and 0.0305 in assay [17]; 0.111 and -0.0784 in [18]; 1.62 and 0.0015 in [19]; -0.712 and -1.74 in assay [20]. For the same molecule, the z-score in assay [4] was -1.6 (inactive) and -1.03 (inactive); in assay [12] it was 0.179 and -0.144.

Take `C=CCN(Cc1ccccc1)C(=O)C1N(CCCCCCO)C(=O)C2C(C(=O)O)C3C=CC21O3` (stereo not given): the composite z-score was 0.751 and 0.912 in assay [1]; -0.0659 and -0.197 in assay [2]; 0.991 and 0.926 in assay [3]; -1.02 and -2.08 in [5]; -0.973 and -1.08 in [6]; -1.7 and -1.71 in assay [7]. Moreover, the composite z-score in assay [8] was -1.49 and -1.67; in [9], -1.79 and -4; in [10], -1.29 and -2.29; in assay [11] it was -0.352 and -1.02; in assay [13] it was -2.37 and -4.16; in [14] it was -0.326 and -0.505. Also, the composite z-score in assay [15] is 0.498 and 0.722; in assay [16], -0.219 and -0.332; in assay [17] it was -0.0709 and -0.0035; in assay [18] it was -0.0211 and -0.316; in assay [19] it was 0.193 and 0.0816; in assay [20], -1.13 and -1.12. Further, the z-score in assay [4] is -0.679 (inactive) and -1.35 (inactive); in [12], 0.0022 and 0.118.

The values above are taken from PubChem BioAssay.
